Measurements: PubChem BioAssay (Tox21)
Results filed as inconclusive are left out. Calls of active or inactive are those of the source. Unless noted, calls come from the whole dose curve; as a rule, active = well fitted curve in the direction sought with a large enough effect in the repeat runs; inconclusive = weak or mixed curves; inactive = no such curve, though single readings can be large; an effect the other way counts as inactive or inconclusive.

Assays:
[1] = qHTS assay to identify small molecule agonists of the peroxisome proliferator-activated receptor delta (PPARd) signaling pathway - cell viability counter screen (AID 743211); note: nearly all actives have a fitted effect of over 55% in size; note: potency is the fitted concentration of half-maximal effect
How it was run: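 Read-out: CellTiter-Glo luminescence, 30 min RT, measured in the same wells as the beta-lactamase reporter. Cells: GeneBLAzer PPAR delta UAS-bla HEK293H, 3000 cells/well, compound exposure 17 h at 37C.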

[2] = qHTS assay to identify small molecule antagonists of the peroxisome proliferator-activated receptor delta (PPARd) signaling pathway - cell viability counter screen (AID 743213); note: nearly all actives have a fitted effect of over 50% in size
How it was run: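 Agonist-stimulated (L165041, 300 nM final) HEK293H PPARd UAS-bla cells are exposed to compounds for 17 h at 37 C, and ATP-based luminescence (CellTiter-Glo) from the same wells reports cytotoxicity.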

[3] = qHTS assay to identify small molecule agonists of the farnesoid-X-receptor (FXR) signaling pathway - cell viability counter screen (AID 743218); note: nearly all actives have a fitted effect of over 45% in size
How it was run: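 Quantitative HTS counter screen measuring ATP-based viability via CellTiter-Glo luminescence in HEK 293T cells carrying a UAS-driven beta-lactamase reporter, after 16 h compound exposure at 37 C.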

[4] = qHTS assay to identify small molecule antagonists of the farnesoid-X-receptor (FXR) signaling pathway - cell viability counter screen (AID 743221; active = well fitted cell-killing curve with a large enough effect in the repeat runs, not every such curve was filed as active; note: nearly all actives have a fitted effect of over 50% in size)
How it was run: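 HEK 293T FXR-bla cells, 5 h pre-incubation; compound + CDCA 50 uM final, 16 h, 37 C; beta-lactamase FRET read first, then CellTiter-Glo luminescence, 30 min RT.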

[5] = molecular target: Bile acid receptor (Homo sapiens) (UniProt Q96RI1); test: qHTS assay to identify small molecule antagonists of the farnesoid-X-receptor (FXR) signaling pathway (AID 743217; active = well fitted inhibition curve with a large enough effect in the signal ratio in the repeat runs, not every such curve was filed as active; the % refers to the signal ratio)
Bile acid receptor (Homo sapiens), sequence (Q96RI1 whole entry, looked up): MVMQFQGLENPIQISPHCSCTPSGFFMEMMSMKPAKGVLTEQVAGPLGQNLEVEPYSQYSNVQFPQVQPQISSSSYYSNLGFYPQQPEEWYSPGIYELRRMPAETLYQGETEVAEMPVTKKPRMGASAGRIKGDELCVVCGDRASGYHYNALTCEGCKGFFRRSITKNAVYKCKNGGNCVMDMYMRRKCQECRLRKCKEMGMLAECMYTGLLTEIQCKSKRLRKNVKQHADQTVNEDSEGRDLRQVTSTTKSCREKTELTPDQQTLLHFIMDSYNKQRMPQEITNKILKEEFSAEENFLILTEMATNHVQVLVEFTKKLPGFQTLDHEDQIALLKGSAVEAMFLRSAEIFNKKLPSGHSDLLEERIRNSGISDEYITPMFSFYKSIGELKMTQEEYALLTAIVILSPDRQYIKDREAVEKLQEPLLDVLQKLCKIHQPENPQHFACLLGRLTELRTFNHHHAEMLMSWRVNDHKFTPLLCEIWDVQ
How it was run: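 Test compounds are pin-transferred onto FXR-bla HEK 293T cells, then chenodeoxycholic acid is added at 50 uM final. After 16 h at 37 °C, LiveBLAzer B/G substrate is applied for 2 h at room temperature and fluorescence read.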

[6] = molecular target: Bile acid receptor (Homo sapiens) (UniProt Q96RI1); test: qHTS assay to identify small molecule agonists of the farnesoid-X-receptor (FXR) signaling pathway (AID 743220; active = well fitted activation curve with a large enough effect in the signal ratio in the repeat runs, not every such curve was filed as active; the % refers to the signal ratio)
How it was run: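 FXR-UAS-bla HEK 293T cells carrying a UAS-driven beta-lactamase reporter were plated for 5 h at 37C/5% CO2, then exposed to DMSO-dissolved Tox21 10K compounds for 16 h at 37C. A LiveBLAzer B/G FRET substrate was loaded for 2 h at room temperature before fluorescence reading.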

[7] = molecular target: Vitamin D3 receptor (Homo sapiens) (UniProt P11473); test: qHTS assay to identify small molecule agonists of the vitamin D receptor (VDR) signaling pathway (AID 743222; calls by dose curve)
Vitamin D3 receptor (Homo sapiens), sequence (P11473 whole entry, looked up): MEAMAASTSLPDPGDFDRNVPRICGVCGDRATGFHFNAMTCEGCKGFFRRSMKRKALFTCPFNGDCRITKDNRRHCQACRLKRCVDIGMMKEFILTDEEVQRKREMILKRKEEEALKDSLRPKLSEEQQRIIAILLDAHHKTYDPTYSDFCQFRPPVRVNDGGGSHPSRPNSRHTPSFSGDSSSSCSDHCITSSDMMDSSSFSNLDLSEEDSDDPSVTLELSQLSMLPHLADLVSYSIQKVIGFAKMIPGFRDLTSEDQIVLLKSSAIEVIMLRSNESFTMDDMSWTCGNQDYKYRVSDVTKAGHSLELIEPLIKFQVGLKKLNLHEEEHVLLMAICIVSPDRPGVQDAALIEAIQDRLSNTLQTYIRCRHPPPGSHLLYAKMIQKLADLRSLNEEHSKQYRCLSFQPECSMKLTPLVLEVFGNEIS
How it was run: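 Tox21 cell reporter format: VDR-bla line, 16 h compound exposure in 5% CO2 at 37C, then fluorescence intensity after 2 h with LiveBLAzer B/G FRET substrate.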

[8] = molecular target: Peroxisome proliferator-activated receptor delta (Homo sapiens) (UniProt Q03181); test: qHTS assay to identify small molecule agonists of the peroxisome proliferator-activated receptor delta (PPARd) signaling pathway (AID 743212; calls by dose curve)
Peroxisome proliferator-activated receptor delta (Homo sapiens), sequence (Q03181 whole entry, looked up): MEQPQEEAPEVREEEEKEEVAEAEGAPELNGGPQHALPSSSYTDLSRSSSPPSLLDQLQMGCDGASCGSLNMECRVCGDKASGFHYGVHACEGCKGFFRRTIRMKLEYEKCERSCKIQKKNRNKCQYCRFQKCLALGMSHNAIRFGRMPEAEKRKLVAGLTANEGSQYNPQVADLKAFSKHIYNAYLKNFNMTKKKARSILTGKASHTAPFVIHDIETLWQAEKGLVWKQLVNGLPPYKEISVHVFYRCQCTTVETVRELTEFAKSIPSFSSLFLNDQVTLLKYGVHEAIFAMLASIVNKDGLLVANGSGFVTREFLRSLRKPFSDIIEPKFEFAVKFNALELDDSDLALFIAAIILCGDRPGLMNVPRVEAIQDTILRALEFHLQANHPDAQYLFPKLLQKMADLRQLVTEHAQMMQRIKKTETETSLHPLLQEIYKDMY
How it was run: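 Beta-lactamase reporter readout: a ratiometric FRET signal from the LiveBLAzer substrate after 2 h at room temperature. Compound exposure at 37 °C in PPARδ-bla HEK293H cells driven by an upstream activator sequence.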

[9] = molecular target: Peroxisome proliferator-activated receptor delta (Homo sapiens) (UniProt Q03181); test: qHTS assay to identify small molecule antagonists of the peroxisome proliferator-activated receptor delta (PPARd) signaling pathway (AID 743215; active = well fitted inhibition curve with a large enough effect in the signal ratio in the repeat runs, not every such curve was filed as active; the % refers to the signal ratio; note: potency is the fitted concentration of half-maximal effect)
How it was run: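 Here, a reporter line (HEK293H, beta-lactamase under a UAS) measures PPARd signaling. Compounds are tested against agonist L165041 at 300 nM final concentration over 17 h at 37 C, with fluorescence read after substrate.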

[10] = molecular target: Vitamin D3 receptor (Homo sapiens) (UniProt P11473); test: qHTS assay to identify small molecule antagonists of the vitamin D receptor (VDR) signaling pathway (AID 743223; active = well fitted inhibition curve with a large enough effect in the signal ratio in the repeat runs, not every such curve was filed as active; the % refers to the signal ratio)
How it was run: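 Beta-lactamase reporter read-out: FRET substrate fluorescence after 2 h at room temperature, following 16 h exposure of VDR-bla cells to test compound plus 3 nM (final) 1alpha,25-dihydroxyvitamin D3 agonist at 37C.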
% is set by controls: 0 for no effect and ±100 for the full control effect.

NS(=O)(=O)c1cc(C(=O)NN2C[C@H]3[C@H]4CCC(C4)[C@H]3C2)ccc1Cl
inactive: Potency [1] | Potency [2] | Potency [3] | Potency [4]

CN1CCN(c2cc3c(cc2F)c(=O)c(C(=O)O)cn3-c2ccc(F)cc2)CC1
inactive: Potency [1] | Potency [2] | outcome [5] | Potency [3] | outcome [6] | Potency [4] | outcome [7]

C[C@H](NC(CCc1ccccc1)C(=O)O)C(=O)N1CCC[C@H]1C(=O)O (some centres not stated)
inactive: Potency [1] | outcome [8] | Potency [9] | Potency [3] | outcome [7] | outcome [10]

C[C@](N)(Cc1ccc(O)cc1)C(=O)O
inactive: activity change, negative = cytotoxicity [1] 3.74% [at 5.95 µM] | viability change, negative = cytotoxic [2] 17.6% [at 6.26 µM] | activity change, negative = inhibition [5] 3.49% [at 5.95 µM] | viability change, negative = cytotoxic [3] 17.1% [at 5.95 µM] | activation [6] 1.44% [at 5.95 µM] | activity change, negative = cytotoxicity [4] -5.83% [at 5.95 µM]

Nc1cc(=O)[nH]c(N)n1
inactive: Potency [1] | Potency [2] | outcome [5] | outcome [6] | Potency [4] | outcome [7] | outcome [10]

CCOC(=O)c1c(C)n(C)c2ccc(O)cc12
inactive: Potency [1] | Potency [2] | outcome [5] | Potency [3] | outcome [6] | Potency [4] | outcome [7] | outcome [10]

CCN1CCC[C@H]1CNC(=O)c1c(O)c(Cl)cc(Cl)c1OC
inactive: Potency [1] | outcome [8] | Potency [3] | Potency [4]

COC(=O)NN
inactive: Potency [1] | outcome [8] | outcome [5] | outcome [6] | Potency [4] | outcome [7] | outcome [10]

CC(C)(O)C(=O)c1ccccc1
inactive: Potency [1] | outcome [8] | outcome [5] | Potency [3] | outcome [6] | Potency [4] | outcome [7]

CC(=O)c1ccccc1O
inactive: Potency [1] | Potency [2] | outcome [5] | Potency [3] | outcome [6] | Potency [4] | outcome [7] | outcome [10]

CCN(CC)CCOCCOC(=O)C1(c2ccccc2)CCCC1
inactive: Potency [1] | Potency [2] | outcome [5] | Potency [3] | outcome [6] | Potency [4]

Cc1sccc1Br
inactive: Potency [1] | Potency [2] | outcome [5] | Potency [3] | outcome [6] | Potency [4] | outcome [7] | outcome [10]

CCCc1cc(C(N)=S)ccn1
inactive: Potency [1] | Potency [2]

O=C1CCCC(=O)C1
inactive: Potency [1] | Potency [2] | outcome [5] | outcome [6] | Potency [4] | outcome [7] | outcome [10]

CN(C)CCCSc1ccccc1NC(=O)/C=C/c1ccccc1
inactive: Potency [1] | outcome [8] | Potency [9] | outcome [6] | Potency [4] | outcome [7] | outcome [10]

Nc1ccc(S(=O)(=O)Nc2ccnn2-c2ccccc2)cc1
inactive: Potency [1] | Potency [2] | outcome [5] | Potency [3] | outcome [6] | Potency [4] | outcome [7] | outcome [10]

CC(=O)Nc1ccc(S(N)(=O)=O)cc1
inactive: Potency [1] | outcome [8] | outcome [5] | Potency [3] | outcome [6] | Potency [4] | outcome [7]

CCc1ccc(O)c(OC)c1
inactive: Potency [1] | Potency [2] | Potency [9] | outcome [5] | Potency [3] | outcome [6] | Potency [4]

CCOC(=O)Nc1ccc(NCc2ccc(F)cc2)nc1N
inactive: Potency [1] | Potency [2] | Potency [9] | Potency [3] | Potency [4] | outcome [7]

CCCCCCCCCCCC
inactive: Potency [1] | Potency [2] | Potency [3] | Potency [4]

Cc1cc2c(cc1S(N)(=O)=O)S(=O)(=O)CCC2
inactive: Potency [1] | Potency [2] | Potency [9] | outcome [5] | Potency [3] | Potency [4]

COC(=O)CC(C)=O
inactive: Potency [1] | outcome [8] | Potency [9] | Potency [4]

O=C[C@H](O)[C@@H](O)[C@H](O)[C@H](O)CO
inactive: Potency [1] | Potency [2] | Potency [3] | Potency [4]

O=C1CCCN1C1CCCCC1
inactive: Potency [1] | Potency [2] | outcome [5] | Potency [3] | outcome [6] | outcome [7] | outcome [10]

CC(C)NCCCC1(C(N)=O)c2ccccc2-c2ccccc21
inactive: Potency [1] | outcome [8] | Potency [3] | Potency [4] | outcome [7] | outcome [10]

CC(C)c1cc2c(cc1S(=O)(=O)O)[C@@]1(C)CCC[C@@](C)(C(=O)O)[C@@H]1CC2
inactive: Potency [1] | outcome [8] | Potency [3] | Potency [4] | outcome [7] | outcome [10]

CS(=O)(=O)O
inactive: Potency [1] | outcome [5] | outcome [6] | Potency [4] | outcome [7] | outcome [10]

CO[C@]12C[C@@H](COC(=O)c3cncc(Br)c3)CN(C)[C@@H]1Cc1cn(C)c3cccc2c13
inactive: Potency [1] | Potency [2] | Potency [3] | Potency [4] | outcome [7]

CCOc1ccc(C(=O)OCCN(CC)CC)cc1
inactive: Potency [2] | outcome [5] | outcome [6] | Potency [4] | outcome [7] | outcome [10]

CC(C)(C)c1ccc(O)c(O)c1
active: Potency [1] 25.4 µM | Potency [9] 50.7 µM
inactive: Potency [3] | Potency [4] | outcome [7]

NS(=O)(=O)c1cc(C(=O)O)cc(N2CCCC2)c1Oc1ccccc1
inactive: outcome [8] | Potency [2] | Potency [3] | Potency [4] | outcome [7] | outcome [10]
